Measured values as given in PubChem BioAssay AID1159580 (chemical genetic matrix, 2015).
Out of some 5,500 compounds screened, about 2,000 (36%) were called active. Roughly 18% stayed inconclusive and do not appear here. Rule as the data show it: active = normalized growth mostly below about 0.91 (no sharp cut-off); inconclusive = no clear call, values can overlap the other calls; inactive = mostly above about 0.92. This is one part of the list.

Experiment: chemical genetic growth profiling, strain panel (AID 1159580);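 also: tested at 20 µM; growth read once vehicle control cultures reached saturation at 30 °C; 1 = growth at the plate median or of vehicle wells; lower values mean less growth of the strain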
Conditions: growth OD

Measured: normalized growth

C=Cc1c2[nH]c(c1C)C=c1[nH]c(c(C)c1C=C)=CC1N=C(C=c3[nH]c(c(C)c3CCC(=O)O)=C2)C(CCC(=O)O)=C1C (configuration not stated)
inactive: S. cerevisiae deletion strains, locus YJR075W, strain HOC1, stronger effect = lower value 0.947 | S. cerevisiae deletion strains, locus YKL068W, stronger effect = lower value 1.06 | S. cerevisiae deletion strains, locus YKL160W, strain elf1, stronger effect = lower value 0.963 | S. cerevisiae deletion strains, locus YKL190W, strain CNB1, stronger effect = lower value 0.99 | S. cerevisiae deletion strains, locus YKR001C, strain vps1, stronger effect = lower value 0.953 | S. cerevisiae deletion strains, locus YKR026C, strain gcn3, stronger effect = lower value 1.06 | S. cerevisiae deletion strains, locus YKR091W, strain srl3, stronger effect = lower value 1 | S. cerevisiae deletion strains, locus YLL001W, strain dnm1, stronger effect = lower value 1.02 | S. cerevisiae deletion strains, locus YLL026W, stronger effect = lower value 1.02 | S. cerevisiae deletion strains, locus YLL041C, strain sdh2, stronger effect = lower value 1.02 | S. cerevisiae deletion strains, locus YLR027C, strain aat2, stronger effect = lower value 1 | S. cerevisiae deletion strains, locus YLR039C, strain RIC1, stronger effect = lower value 0.996 | S. cerevisiae deletion strains, locus YLR058C, strain SHM2, stronger effect = lower value 0.976 | S. cerevisiae deletion strains, locus YLR102C, strain apc9, stronger effect = lower value 0.992 | S. cerevisiae deletion strains, locus YLR113W, strain HOG1, stronger effect = lower value 1.05 | S. cerevisiae deletion strains, locus YLR221C, strain rsa3, stronger effect = lower value 0.975 | S. cerevisiae deletion strains, locus YLR258W, strain gsy2, stronger effect = lower value 1.02 | S. cerevisiae deletion strains, locus YLR262C, strain YPT6 (second series), stronger effect = lower value 1.07 | S. cerevisiae deletion strains, locus YLR262C, strain YPT6, stronger effect = lower value 0.976 | S. cerevisiae deletion strains, locus YLR268W, strain sec22, stronger effect = lower value 1.06 | S. cerevisiae deletion strains, locus YLR320W, strain mms22, stronger effect = lower value 0.996 | S. cerevisiae deletion strains, locus YLR330W, strain CHS5, stronger effect = lower value 0.99 | S. cerevisiae deletion strains, locus YLR342W, strain FKS1 (second series), stronger effect = lower value 0.993 | S. cerevisiae deletion strains, locus YLR342W, strain FKS1, stronger effect = lower value 1.03 | S. cerevisiae deletion strains, locus YLR357W, strain rsc2, stronger effect = lower value 1.05 | S. cerevisiae deletion strains, locus YLR370C, strain arc18, stronger effect = lower value 0.999 | S. cerevisiae deletion strains, locus YLR371W, strain rom2, stronger effect = lower value 0.949 | S. cerevisiae deletion strains, locus YLR384C, strain iki3, stronger effect = lower value 1.04 | S. cerevisiae deletion strains, locus YLR418C, strain cdc73, stronger effect = lower value 0.885 | S. cerevisiae deletion strains, locus YML016C, strain PPZ1, stronger effect = lower value 0.979 | S. cerevisiae deletion strains, locus YML032C, strain rad52, stronger effect = lower value 1.01 | S. cerevisiae deletion strains, locus YML120C, strain ndi1, stronger effect = lower value 1.01 | S. cerevisiae deletion strains, locus YML124C, strain tub3, stronger effect = lower value 0.987 | S. cerevisiae deletion strains, locus YMR058W, strain fet3, stronger effect = lower value 0.912 | S. cerevisiae deletion strains, locus YMR078C, strain ctf18, stronger effect = lower value 0.993 | S. cerevisiae deletion strains, locus YMR125W, strain sto1, stronger effect = lower value 1.06 | S. cerevisiae deletion strains, locus YMR129W, stronger effect = lower value 1.06 | S. cerevisiae deletion strains, locus YMR205C, strain PFK2, stronger effect = lower value 1.02 | S. cerevisiae deletion strains, locus YMR223W, strain ubp8, stronger effect = lower value 0.972 | S. cerevisiae deletion strains, locus YMR231W, strain pep5, stronger effect = lower value 1.02 | S. cerevisiae deletion strains, locus YMR263W, strain SAP30, stronger effect = lower value 0.982 | S. cerevisiae deletion strains, locus YMR307W, strain GAS1, stronger effect = lower value 0.909 | S. cerevisiae deletion strains, locus YNL067W, strain RPL9B, stronger effect = lower value 1 | S. cerevisiae deletion strains, locus YNL128W, strain TEP1, stronger effect = lower value 0.975 | S. cerevisiae deletion strains, locus YNL153C, strain GIM3, stronger effect = lower value 1 | S. cerevisiae deletion strains, locus YNL183C, strain NPR1, stronger effect = lower value 1.01 | S. cerevisiae deletion strains, locus YNL209W, strain ssb2, stronger effect = lower value 1.02 | S. cerevisiae deletion strains, locus YNL233W, strain BNI4, stronger effect = lower value 1.01 | S. cerevisiae deletion strains, locus YNL248C, strain rpa49, stronger effect = lower value 0.987 | S. cerevisiae deletion strains, locus YNL250W, strain rad50, stronger effect = lower value 1.02 | S. cerevisiae deletion strains, locus YNL271C, strain bni1, stronger effect = lower value 1.02 | S. cerevisiae deletion strains, locus YNL298W, strain CLA4, stronger effect = lower value 1 | S. cerevisiae deletion strains, locus YNL307C, strain MCK1, stronger effect = lower value 0.966 | S. cerevisiae deletion strains, locus YNL322C, strain KRE1 (second series), stronger effect = lower value 1.03 | S. cerevisiae deletion strains, locus YNL322C, strain KRE1, stronger effect = lower value 0.989 | S. cerevisiae deletion strains, locus YNR049C, strain mso1, stronger effect = lower value 1.01 | S. cerevisiae deletion strains, locus YNR052C, strain pop2, stronger effect = lower value 1 | S. cerevisiae deletion strains, locus YOL006C, strain TOP1, stronger effect = lower value 0.997 | S. cerevisiae deletion strains, locus YOL012C, strain htz1 0.933 | S. cerevisiae deletion strains, locus YOL147C, strain pex11, stronger effect = lower value 0.996 | S. cerevisiae deletion strains, locus YOR001W, strain rrp6, stronger effect = lower value 1.03 | S. cerevisiae deletion strains, locus YOR061W, strain CKA2, stronger effect = lower value 0.98 | S. cerevisiae deletion strains, locus YOR069W, strain VPS5, stronger effect = lower value 0.95 | S. cerevisiae deletion strains, locus YOR070C, strain gyp1, stronger effect = lower value 0.98 | S. cerevisiae deletion strains, locus YOR080W, strain dia2, stronger effect = lower value 1.01 | S. cerevisiae deletion strains, locus YOR083W, strain WHI5, stronger effect = lower value 0.951 | S. cerevisiae deletion strains, locus YOR106W, strain vam3, stronger effect = lower value 0.951 | S. cerevisiae deletion strains, locus YOR136W, strain idh2, stronger effect = lower value 0.982 | S. cerevisiae deletion strains, locus YOR144C, strain elg1, stronger effect = lower value 0.996 | S. cerevisiae deletion strains, locus YOR184W, strain ser1, stronger effect = lower value 0.964 | S. cerevisiae deletion strains, locus YOR231W, strain MKK1, stronger effect = lower value 1.05 | S. cerevisiae deletion strains, locus YOR265W, strain rbl2, stronger effect = lower value 1.01 | S. cerevisiae deletion strains, locus YOR270C, strain vph1, stronger effect = lower value 0.874 | S. cerevisiae deletion strains, locus YOR290C, strain snf2, stronger effect = lower value 0.997 | S. cerevisiae deletion strains, locus YOR316C, strain cot1, stronger effect = lower value 0.99 | S. cerevisiae deletion strains, locus YPL051W, strain arl3, stronger effect = lower value 0.949 | S. cerevisiae deletion strains, locus YPL055C, strain LGE1, stronger effect = lower value 0.903 | S. cerevisiae deletion strains, locus YPL078C, strain atp4, stronger effect = lower value 0.984 | S. cerevisiae deletion strains, locus YPL106C, strain sse1, stronger effect = lower value 0.982 | S. cerevisiae deletion strains, locus YPL240C, strain hsp82, stronger effect = lower value 0.994 | S. cerevisiae deletion strains, locus YPL241C, strain CIN2, stronger effect = lower value 0.994 | S. cerevisiae deletion strains, locus YPL256C, strain CLN2, stronger effect = lower value 1.1 | S. cerevisiae deletion strains, locus YPR119W, strain clb2, stronger effect = lower value 0.994 | S. cerevisiae deletion strains, locus YPR141C, strain kar3, stronger effect = lower value 1.01 | S. cerevisiae deletion strains, locus YPR163C, strain tif3, stronger effect = lower value 1 | S. cerevisiae deletion strains, locus YPR167C, strain met16, stronger effect = lower value 1 | S. cerevisiae deletion strains, strain wtn01, stronger effect = lower value 0.996 | S. cerevisiae strains, strain wild type, stronger effect = lower value 0.972
active: S. cerevisiae deletion strains, locus YKL009W, strain mrt4, stronger effect = lower value 0.791 | S. cerevisiae deletion strains, locus YKL085W, strain MDH1 (second series), stronger effect = lower value 1.19 [resistant] | S. cerevisiae deletion strains, locus YKL085W, strain MDH1, stronger effect = lower value 1.19 [resistant] | S. cerevisiae deletion strains, locus YNL071W, strain lat1, stronger effect = lower value 0.881
